# Measured values: PubChem BioAssay (NCATS)
# Unmarked numbers belong to inactive results. Inconclusive results are not listed. The source made the active and inactive calls. Unless noted, the call rests on the fitted dose curve; in most records, active means well fitted curve in the direction sought with a large enough effect; inconclusive means small, poorly fitted or top-dose-only effect, or another doubt; inactive means no such curve, though single readings can be large; an effect the other way counts as inactive or inconclusive.
# Legend:
# [1] = biological target: Cytochrome P450 3A4 (Homo sapiens) (UniProt P08684); experiment: qHTS Assay for Activators of Cytochrome P450 3A4 (AID 885); further: nearly all actives have a fitted effect of over 65% in size
# Method in brief: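 Using 20nM recombinant human CYP3A4 in potassium phosphate (200mM), substrate Luciferin-PPXE at 25uM, luminescent luciferin detection followed a 60-min RT NADPH reaction; data scaled to 57 uM ketoconazole.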
# [2] = MultiTox-Fluor Cytotoxicity Assay - LYMP1-001 - Dead Cells (AID 946); further: potency means the concentration at half of the fitted maximal effect
# Method in brief: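 In this qHTS, 15 uM tetraoctylammonium bromide defined 100% and DMSO defined basal activity. Lymphoblastoid cells (LYMP1-001, 2500 per well) received compound for 16 hr at 37 C before a fluorogenic dead-cell substrate readout at 485/520 nm.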
# [3] = MultiTox-Fluor Cytotoxicity Assay - LYMP1-001 - Live Cells (AID 947); further: potency means the concentration at half of the fitted maximal effect
# [4] = MultiTox-Fluor Cytotoxicity Assay - LYMP1-002 - Dead Cells (AID 960); further: potency means the concentration at half of the fitted maximal effect; nearly all actives have a fitted effect of over 60% in size
# Method in brief: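 Concentration-dependent increases in membrane-leaked protease activity are quantified in LYMP1-002 cells after 16 hr treatment; values are normalized against DMSO and tetraoctylammonium bromide (15 uM) controls and AC50 derived by Hill modeling.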
# [5] = MultiTox-Fluor Cytotoxicity Assay - LYMP1-003 - Dead Cells (AID 961); further: potency means the concentration at half of the fitted maximal effect; nearly all actives have a fitted effect of over 70% in size
# Method in brief: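 Acute toxicity is scored as increased dead-cell protease activity in human lymphoblastoid LYMP1-003 cells after 16 h compound exposure in complete culture medium. Activity is normalized to DMSO basal and 15 uM tetraoctylammonium bromide as full response.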
# [6] = MultiTox-Fluor Cytotoxicity Assay - LYMP1-003 - Live Cells (AID 962);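 further: potency means the concentration at half of the fitted maximal effect; cells exposed to compound for 16 hours at 37 °C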
# Method in brief: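 Human lymphoblastoid line LYMP1-003 in complete culture medium, treated 16 hr with titrated compounds. Viable cells quantified via cell-permeant GF-AFC substrate fluorescence; AC50 derived by Hill fitting.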
# [7] = Cell Viability - LYMP1-003 - Assay at 24 hr (AID 963); further: potency means the concentration at half of the fitted maximal effect
# Method in brief: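 The lymphoblastoid line was treated with titrated compounds for 24 hours, and viable cell number estimated from luciferase-based ATP luminescence.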
# [8] = Cell Viability - LYMP1-003 - Assay at 40 hr (AID 964); further: potency means the concentration at half of the fitted maximal effect; nearly all actives have a fitted effect of over 60% in size
# Method in brief: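 Acute toxicity is scored as a concentration-dependent loss of intracellular ATP in LYMP1-003 cells (2500/well, complete medium) after 40 hr at 37 C, measured by CellTiter-Glo luminescence; AC50 values derive from standard Hill modelling.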
# [9] = Cell Viability - LYMP2-004 (AID 966); further: potency means the concentration at half of the fitted maximal effect; nearly all actives have a fitted effect of over 65% in size
# Method in brief: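 Viable-cell number estimated from ATP luminescence (CellTiter-Glo) in 2500 human lymphoblastoid cells/well after 24 hr at 37 C with compound. AC50 fitted to the standard Hill equation.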
# [10] = Cell Viability - LYMP2-005 (AID 967); further: potency means the concentration at half of the fitted maximal effect
# Method in brief: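 Acute cytotoxicity is scored as a concentration-dependent drop in intracellular ATP in human lymphoblastoid LYMP2-005 cells after 24 h compound treatment. ATP is quantified by luciferase luminescence, and AC50 is derived by Hill-equation modelling.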
# [11] = Cell Viability - LYMP2-013 (AID 970); further: potency means the concentration at half of the fitted maximal effect; nearly all actives have a fitted effect of over 55% in size
# Method in brief: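 In complete culture medium, human lymphoblastoid cells were dosed for 24 hr at 37 C, with tetraoctylammonium bromide (6.4pM to 92 uM) as positive control. Viability reflects luciferase-based ATP signal; AC50 derived from concentration-response curves.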
# [12] = Cell Viability - LYMP2-017 (AID 972);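 further: potency means the concentration at half of the fitted maximal effect; cells exposed to compound for 24 hours at 37 °C; nearly all actives have a fitted effect of over 55% in size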
# Method in brief: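 In this qHTS format, lymphoblastoid cells in complete medium receive test compound for a day at 37 C before ATP content is quantified by luciferase luminescence. Reported AC50 figures come from standard Hill-equation curve fitting.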
# [13] = Cell Viability - LYMP2-019 (AID 973); further: potency means the concentration at half of the fitted maximal effect; nearly all actives have a fitted effect of over 55% in size
# Method in brief: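 AC50 values come from Hill-equation modelling of qHTS concentration-response curves, where viability is measured as luciferase-based ATP luminescence in the lymphoblastoid line after 24 hr compound exposure in complete culture medium.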
# [14] = Cell Viability - LYMP2-021 (AID 974);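 further: potency means the concentration at half of the fitted maximal effect; compound exposure lasts 24 hours at 37 °C; nearly all actives have a fitted effect of over 55% in size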
# Method in brief: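 In qHTS format, compounds are tested against 2500 lymphoblastoid cells per well for 24 h; viable cell number is inferred from ATP-driven luciferase light, and Hill-equation fitting yields AC50 values.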
# [15] = Cell Viability - LYMP2-002 (AID 977);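 further: potency means the concentration at half of the fitted maximal effect; compound exposure lasted 24 h at 37 °C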
# Method in brief: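 Human lymphoblastoid cells, 2500/well, complete medium; 5 h 37 C settle; compound 24 h 37 C; CellTiter-Glo, 30 min RT; luminescence. Decrease in ATP = cytotoxicity; AC50 via Hill equation.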
# [16] = Cell Viability - LYMP2-006 (AID 978); further: potency means the concentration at half of the fitted maximal effect; nearly all actives have a fitted effect of over 60% in size
# Method in brief: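 Cells are seeded at 2500 per well and rested 5 hr at 37 C. Compounds are added across a concentration series for 24 hr at 37 C, after which ATP is quantified by luciferase luminescence.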
# [17] = Cell Viability - LYMP2-007 (AID 979);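 further: potency means the concentration at half of the fitted maximal effect; cells exposed to compound for 24 h before reading; nearly all actives have a fitted effect of over 60% in size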
# Method in brief: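 Measured via luciferase-based ATP quantitation: lymphoblastoid cells, 24 hr compound exposure at 37 C, AC50 from Hill fits.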
# [18] = Cell Viability - LYMP2-008 (AID 980)
# Method in brief: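 Measured: ATP-dependent luminescence, proportional to viable cell number, in human lymphoblastoid cells treated 24 hr with compound in complete culture medium. Values are AC50s from Hill-equation modelling of qHTS titrations.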
# [19] = Cell Viability - LYMP2-012 (AID 982)
# [20] = Cell Viability - LYMP2-016 (AID 984)
# Method in brief: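 Cells were seeded at 2500 per well and rested 5 hr before a 24 hr compound exposure at 37 C. Viability was then gauged as cellular ATP by luciferase luminescence, with AC50 values fitted to the Hill equation.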
# [21] = Cell Viability - LYMP2-018 (AID 985); further: potency means the concentration at half of the fitted maximal effect; nearly all actives have a fitted effect of over 50% in size
# Method in brief: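 In this qHTS viability assay, cells are treated for 24 hr and cellular ATP is quantified by luciferase-based luminescence, with tetraoctylammonium bromide as positive control.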
# [22] = Cell Viability - LYMP2-020 (AID 986)
# Method in brief: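 Cells at 2500 per well receive a 24 hr compound exposure at 37 C. Viability is measured as ATP-dependent luciferase luminescence, with AC50 modeled from qHTS concentration-response curves.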
# [23] = Cell Viability - LYMP2-026 (AID 989); further: potency means the concentration at half of the fitted maximal effect; nearly all actives have a fitted effect of over 50% in size
# Method in brief: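 Acute toxicity screen in complete culture medium, with 24 hr compound exposure at 37 C. Viability read as cellular ATP via luciferase reaction, with tetraoctylammonium bromide (6.4pM to 92 uM) as positive control.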
# [24] = Cell Viability - LYMP1-002 - Assay at 40 hr (AID 994)
# Method in brief: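 Concentration-dependent ATP loss after 40 hr treatment at 37 C defined toxicity; AC50 values were obtained by fitting the standard Hill equation.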
# [25] = biological target: Bile acid receptor (Homo sapiens) (UniProt Q96RI1); experiment: qHTS assay for small molecule agonists of farnesoid X receptor signaling (AID 588527; calls by dose curve;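 further: series mostly up to about 77 µM; 0% = vehicle basal and 100% = reference agonist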); conditions: HEK293T FXR-UAS-bla, beta-lactamase ratio, 16 h; activation: stronger effect = higher value
# Method in brief: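 Quantitative HTS used FXR-UAS-bla HEK293T cells with 16 h compound incubation at 37 C. EC50 values came from concentration-response curves normalized to chenodeoxycholic acid.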
# [26] = qHTS assay for small molecule agonists of the antioxidant response element (ARE) signaling pathway measured by Nrf2-dependant transcriptional activity (AID 720636; active means well fitted curve in the direction sought with a large enough effect in the repeat runs; an effect the other way counts as inactive or inconclusive;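 further: HepG2 cells with an ARE-driven luciferase reporter; % of control where 0% means no effect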)
# Method in brief: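 Cells: ARE-luc HepG2 with Nrf2-responsive luciferase. Medium contained 1% dialyzed FBS. Compound exposure lasted 16 hr at 37 C and 5% CO2, followed by ONE-Glo luciferase detection.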
# [27] = qHTS assay for small molecule antagonists of the retinoid-related orphan receptor gamma (ROR-gamma) signaling pathway - cell viability counter screen (AID 720652; active means well fitted curve in the direction sought with a large enough effect in the repeat runs; an effect the other way counts as inactive or inconclusive;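 further: potency means the concentration at half of the fitted maximal effect; compound exposure lasted 16 hr before ATP read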)
# Method in brief: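 ATP-based viability readout in the ROR-gamma reporter CHO cells after 16 hr compound exposure under doxycycline induction.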
# [28] = qHTS assay for small molecule agonists of the antioxidant response element (ARE) signaling pathway measured by Nrf2-dependant transcriptional activity - cell viability counter screen (AID 720653; active means well fitted curve in the direction sought with a large enough effect in the repeat runs; an effect the other way counts as inactive or inconclusive; further: potency means the concentration at half of the fitted maximal effect); conditions: ARE-bla HepG2 viability, CellTiter-Glo ATP luminescence, 16 h; max response: stronger effect = lower value
# Method in brief: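 ARE-bla HepG2 cells treated with compounds for 16 h at 37C; this counter screen measures viability as intracellular ATP by CellTiter-Glo luminescence after 30 min at room temperature.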
# Bile acid receptor (Homo sapiens), sequence (Q96RI1 whole entry, looked up): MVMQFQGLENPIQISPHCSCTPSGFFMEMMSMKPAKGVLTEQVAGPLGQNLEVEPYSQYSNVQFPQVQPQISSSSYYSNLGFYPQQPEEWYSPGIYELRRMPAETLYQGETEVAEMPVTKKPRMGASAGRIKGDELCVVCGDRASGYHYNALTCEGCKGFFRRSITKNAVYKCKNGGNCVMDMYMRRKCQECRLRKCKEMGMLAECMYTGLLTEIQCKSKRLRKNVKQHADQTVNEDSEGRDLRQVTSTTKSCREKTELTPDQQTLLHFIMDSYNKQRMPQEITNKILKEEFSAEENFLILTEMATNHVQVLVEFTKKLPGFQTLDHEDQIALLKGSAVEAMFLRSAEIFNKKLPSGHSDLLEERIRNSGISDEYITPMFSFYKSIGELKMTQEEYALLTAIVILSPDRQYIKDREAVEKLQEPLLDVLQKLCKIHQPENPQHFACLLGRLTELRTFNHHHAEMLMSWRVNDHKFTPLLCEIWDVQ
# Cytochrome P450 3A4 (Homo sapiens), sequence (P08684 whole entry, looked up): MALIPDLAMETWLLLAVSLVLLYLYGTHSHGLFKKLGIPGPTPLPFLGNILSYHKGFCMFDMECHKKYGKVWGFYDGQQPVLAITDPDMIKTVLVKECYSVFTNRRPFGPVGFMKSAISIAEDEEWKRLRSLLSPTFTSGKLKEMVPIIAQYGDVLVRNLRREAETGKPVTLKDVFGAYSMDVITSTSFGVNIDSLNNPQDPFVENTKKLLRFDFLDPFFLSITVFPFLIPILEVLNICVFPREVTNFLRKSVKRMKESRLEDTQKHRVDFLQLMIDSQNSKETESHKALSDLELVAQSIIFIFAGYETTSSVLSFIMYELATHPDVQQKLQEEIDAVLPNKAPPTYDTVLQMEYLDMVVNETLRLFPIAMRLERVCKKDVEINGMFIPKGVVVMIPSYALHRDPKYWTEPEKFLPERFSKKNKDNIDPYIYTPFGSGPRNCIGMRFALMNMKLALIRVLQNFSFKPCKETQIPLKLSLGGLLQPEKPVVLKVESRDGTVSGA
smiles,measurement,setting,value
CC/C(=C(\c1ccccc1)c1ccc(OCCN(C)C)cc1)c1ccc(O)cc1,Potency,[1],inactive
same,Potency,[2],50.1 µM (active)
same,Potency,[3],50.1 µM (active)
same,Potency,[4],31.6 µM (active)
same,Potency,[5],50.1 µM (active)
same,Potency,[6],50.1 µM (active)
same,Potency,[7],50.1 µM (active)
same,Potency,[8],50.1 µM (active)
same,Potency,[9],50.1 µM (active)
same,Potency,[10],50.1 µM (active)
same,Potency,[11],50.1 µM (active)
same,Potency,[12],39.8 µM (active)
same,Potency,[13],50.1 µM (active)
same,Potency,[14],50.1 µM (active)
same,Potency,[15],50.1 µM (active)
same,Potency,[16],39.8 µM (active)
same,Potency,[17],50.1 µM (active)
same,Potency,[18],50.1 µM (active)
same,Potency,[19],50.1 µM (active)
same,Potency,[20],50.1 µM (active)
same,Potency,[21],39.8 µM (active)
same,Potency,[22],50.1 µM (active)
same,Potency,[23],39.8 µM (active)
same,Potency,[24],50.1 µM (active)
same,activation,[25],1.2%
same,Potency,[26],inactive
same,Potency,[27],75 µM (active)
same,Potency,[28],70.8 µM (active)
